This passage reports outcome and AC50 results from PubChem BioAssay (EPA / NIEHS).

Test [1] concerns the target rat Glutamate, AMPA Site (AMPA), Gria1 (gene 50592) (UniProt P19490). Description: NVS_LGIC_rAMPA: NovaScreen (NVS) Ligand-Gated Ion Channel Assay for rat Glutamate, AMPA Site (AMPA) (AID 2283324). The gist of the method: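 Screening at 25 uM in duplicate preceded concentration series reaching 50 uM for qualifying compounds. Radioligand displacement on rat forebrain membranes, 1 h, filter-based scintillation readout; reduced binding relative to DMSO.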

Test [2] concerns the target human Constitutive Androstane Receptor (CAR), NR1I3 (gene 9970) (UniProt Q14994). Description: NVS_NR_hCAR_Agonist: NovaScreen (NVS) Nuclear Receptor Binding Assay for human Constitutive Androstane Receptor Agonism (CAR) (AID 2283328). The procedure, abridged:
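Actives from a 25 uM duplicate screen were retested in singleton concentration series to 50 uM max. Biochemical TR-FRET assay on extracted CAR protein measured 1 h post-dose, with signal increase over DMSO control.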

The target in test [3] is human Peripheral-type Benzodiazepine Receptor (PBR), TSPO (gene 706) (UniProt P30536). Briefly: NVS_MP_hPBR: NovaScreen (NVS) Membrane Protein Assay for human Peripheral-type Benzodiazepine Receptor (PBR) (AID 2283331).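 Also: hits reduce radioligand binding relative to DMSO baseline.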 The procedure, abridged:
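Cell-free radioligand displacement, human colonic membranes, 1 h exposure. Filter radiodetection read-out. Single-concentration duplicates (25 uM), then concentration-response for actives; DMSO negative control.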

For test [4], the target named is rat Peripheral-type Benzodiazepine Receptor (PBR), Tspo (gene 24230) (UniProt P16257). Description: NVS_MP_rPBR: NovaScreen (NVS) Membrane Protein Assay for rat Peripheral-type Benzodiazepine Receptor (PBR) (AID 2283335). The gist of the method:
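Single-concentration duplicate screening at 25 uM preceded concentration-series retesting of actives. Binding of a specific radioligand to rat kidney membrane PBR was read by filtration radiodetection after 1 h, with plate-wise positive and negative controls.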

In the next test the test system is NCBI gene 100848466. Briefly: NVS_NR_bPR: NovaScreen (NVS) Nuclear Receptor Binding Assay for bovine Progextron Receptor (PR) (AID 2283343).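 As to AC50: actives lower bound radioligand signal below DMSO meaning displacement of the label.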 The gist of the method:
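Scintillation counts of bound radioligand were read 18 hours after chemical addition to membranes extracted from bovine uterus. Displacement was scored as loss of signal relative to DMSO controls. Screening began at 25 uM in duplicate.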

In test [5] the target is rat Gamma-Aminobutyric Acid Type A Receptor, Non-Selective (GABAR-NonSelective), Gabra1 (gene 29705) (UniProt P62813). Briefly: NVS_LGIC_rGABAR_NonSelective: NovaScreen (NVS) Ligand-Gated Ion Channel Assay for rat Gamma-Aminobutyric Acid Type A Receptor, Non-Selective (GABAR-NonSelective) (AID 2283326). The gist of the method:
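Compounds were first screened in duplicate at 25 uM, with actives run as singleton concentration series (max 50 uM). Binding of a radioligand to rat whole-brain GABA-A preparation was measured by filtration and scintillation counting after 1 h, DMSO baseline.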

Test [6] has as its target bovine Estrogen Receptor (ER), ESR1 (gene 407238) (UniProt P49884). Briefly: NVS_NR_bER: NovaScreen (NVS) Nuclear Receptor Binding Assay for bovine Estrogen Receptor (ER) (AID 2283345).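 Also: actives lower the bound radioligand count which means they displace the ER ligand.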 The gist of the method: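 Cell-free radioligand binding with receptor from bovine uterine membranes, read by scintillation counting 18 h after dosing. Loss of specific binding was scored against DMSO; primary screen at 25 uM in duplicate, actives then run as concentration series.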

The target in test [7] is rat Glutamate, NMDA Agonist Site (GluNMDA), Grin1 (gene 24408) (UniProt P35439). Description: NVS_LGIC_rGluNMDA_Agonist: NovaScreen (NVS) Ligand-Gated Ion Channel Assay for rat Glutamate, NMDA Agonist Site (GluNMDA) (AID 2283327). The procedure, abridged: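 Radioligand displacement at the agonist site on rat forebrain membrane preparations, read by filter scintillation after 1 h. Chemicals were first run at 25 uM in duplicate; those passing threshold were titrated to a 50 uM maximum.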

In test [8] the target is rat Thyrotropin Releasing Hormone Receptor (TRH), Trhr (gene 25570) (UniProt Q01717). Description: NVS_GPCR_rTRH: NovaScreen (NVS) G Protein-Coupled Receptor Assay for rat Thyrotropin Releasing Hormone Receptor (TRH) (AID 2283329).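 Also: hit means lower bound tracer signal versus DMSO baseline.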 The procedure, abridged:
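Cell-free radioligand binding on rat forebrain membranes; bound tracer measured by filter-based scintillation counting 4 hours after dosing. Loss of signal versus DMSO baseline indicates displacement; primary screen at 25 uM in duplicate, actives then run in concentration series.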

The target of test [9] is Voltage-gated inwardly rectifying potassium channel KCNH2 (Homo sapiens) (UniProt Q12809). Description: NVS_IC_hKhERGCh: NovaScreen (NVS) Ion Channel Assay for human Potassium Channel ERG (KhERGCh) (AID 2283333). The procedure, abridged:
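Membranes from CHO cells expressing human ERG; displacement of radioligand measured by filtration and scintillation after 0.75 h. Single-concentration duplicate screen at 25 uM, then concentration-response for actives; DMSO baseline.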

Test [10] in a line: NVS_IC_rCaBTZCHL: NovaScreen (NVS) Ion Channel Assay for Calcium Channel, Type L, Benzothiazepine Site (CaBTZCHL) (AID 2283337). The procedure, abridged:
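Rat cortical membrane preparation, cell-free. Radioligand displaced by test chemical; 1.5 h incubation; filtration, scintillation count. DMSO = negative control/baseline. Primary: duplicate, 25 uM; secondary: concentration series.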

Test [11] has as its target rat Glutamate, MK-801 Agonist Site (GluNMDA_MK801), Grin1 (gene 24408) (UniProt P35439). Description: NVS_LGIC_rGluNMDA_MK801_Agonist: NovaScreen (NVS) Ligand-Gated Ion Channel Assay for rat Glutamate, MK-801 Agonist Site (GluNMDA_MK801) (AID 2283340). The procedure, abridged: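 Rat forebrain membrane preparation; MK-801-site radioligand binding read by filtration and scintillation after 1.5 h. Single-point 25 uM duplicate screen, followed by singleton concentration series to 50 uM max; DMSO baseline.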

The test system of test [12] is guinea pig Histamine Receptor (H2), gene 100729734. Description: NVS_GPCR_gH2: NovaScreen (NVS) G Protein-Coupled Receptor Assay for guinea pig Histamine Receptor (H2) (AID 2283342). The gist of the method:
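Guinea pig striatal membrane preparation with specific radioligand; bound counts measured by filtration and scintillation 1 h post-dosing, DMSO as baseline. Chemicals passing a 25 uM duplicate screen were titrated to a 50 uM maximum.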

The target in test [13] is human Serotonin, 5-Hydroxytryptamine Receptor 3 (5HT3), HTR3A (gene 3359) (UniProt P46098). Briefly: NVS_LGIC_h5HT3: NovaScreen (NVS) Ligand-Gated Ion Channel Assay for human Serotonin, 5-Hydroxytryptamine Receptor 3 (5HT3) (AID 2283325). The procedure, abridged: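 Initially tested at 25 uM in duplicate, then up to 50 uM in concentration-response for actives, compounds competed with a radioligand for HEK293-derived human 5-HT3 receptor. Bound counts were measured by filtration and scintillation at 1 h; loss of signal versus DMSO.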

In test [14] the target is Small conductance calcium-activated potassium channel protein 1 (Rattus norvegicus) (UniProt P70606). Briefly: NVS_IC_rKCaCh: NovaScreen (NVS) Ion Channel Assay for rat Potassium Channel, Ca2+ Act., VI (KCaCh) (AID 2283336). The gist of the method:
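Filter-based scintillation counting of radioligand bound to rat forebrain membrane preparations, measured 1 h after compound addition. Primary screen used 25 uM in duplicate, with concentration-response follow-up; signal decrease relative to DMSO marks activity.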

Test [15] deals with rat Glycine Receptor, Strychnine-sensitive (GlyRStrySens), Glra1 (gene 25674) (UniProt P07727). Briefly: NVS_LGIC_rGlyRStrySens: NovaScreen (NVS) Ligand-Gated Ion Channel Assay for rat Glycine Receptor, Strychnine-sensitive (GlyRStrySens) (AID 2283341). The procedure, abridged:
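Radioligand displacement on rat spinal cord membranes, 1 hr, filter scintillation read-out. Single-concentration duplicate screen at 25 uM; chemicals meeting threshold (e.g., 30% inhibition) rerun in concentration-response up to 50 uM. Loss of binding fitted versus DMSO.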

For test [16], the target named is bovine Gamma-Aminobutyric Acid Type A Receptor Agonist (GABAR Agonist), GABRA1 (gene 780973) (UniProt P08219). Description: NVS_LGIC_bGABAR_Agonist: NovaScreen (NVS) Ligand-Gated Ion Channel Assay for bovine Gamma-Aminobutyric Acid Type A Receptor Agonist (GABAR Agonist) (AID 2283338). The gist of the method:
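Radioligand binding to bovine cerebellar membranes in agonist format, read by filter-based scintillation counting after 1 h. Primary screen in duplicate at 25 uM, with actives followed in concentration series. Gain of signal versus DMSO.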

Molecules are shown by their SMILES. Where “and” joins values, the source holds several entries; their conditions need not be identical. Equal values may be shown once. Inconclusive results are not listed. Calls of active or inactive are those of the source. The calls were made as follows: active = hit-call score of the fitted dose curve at least 0.9, where 1 is the maximum; inconclusive = response in the unintended direction; inactive = score below 0.9.

Chain of human Peripheral-type Benzodiazepine Receptor (PBR), TSPO (gene 706) (P30536 whole entry, looked up): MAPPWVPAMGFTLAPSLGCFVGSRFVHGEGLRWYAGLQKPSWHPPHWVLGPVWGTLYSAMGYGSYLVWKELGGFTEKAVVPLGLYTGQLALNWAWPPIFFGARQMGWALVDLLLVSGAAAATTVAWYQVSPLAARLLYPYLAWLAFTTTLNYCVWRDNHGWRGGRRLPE
Chain of Voltage-gated inwardly rectifying potassium channel KCNH2 (Homo sapiens) (Q12809 whole entry, looked up): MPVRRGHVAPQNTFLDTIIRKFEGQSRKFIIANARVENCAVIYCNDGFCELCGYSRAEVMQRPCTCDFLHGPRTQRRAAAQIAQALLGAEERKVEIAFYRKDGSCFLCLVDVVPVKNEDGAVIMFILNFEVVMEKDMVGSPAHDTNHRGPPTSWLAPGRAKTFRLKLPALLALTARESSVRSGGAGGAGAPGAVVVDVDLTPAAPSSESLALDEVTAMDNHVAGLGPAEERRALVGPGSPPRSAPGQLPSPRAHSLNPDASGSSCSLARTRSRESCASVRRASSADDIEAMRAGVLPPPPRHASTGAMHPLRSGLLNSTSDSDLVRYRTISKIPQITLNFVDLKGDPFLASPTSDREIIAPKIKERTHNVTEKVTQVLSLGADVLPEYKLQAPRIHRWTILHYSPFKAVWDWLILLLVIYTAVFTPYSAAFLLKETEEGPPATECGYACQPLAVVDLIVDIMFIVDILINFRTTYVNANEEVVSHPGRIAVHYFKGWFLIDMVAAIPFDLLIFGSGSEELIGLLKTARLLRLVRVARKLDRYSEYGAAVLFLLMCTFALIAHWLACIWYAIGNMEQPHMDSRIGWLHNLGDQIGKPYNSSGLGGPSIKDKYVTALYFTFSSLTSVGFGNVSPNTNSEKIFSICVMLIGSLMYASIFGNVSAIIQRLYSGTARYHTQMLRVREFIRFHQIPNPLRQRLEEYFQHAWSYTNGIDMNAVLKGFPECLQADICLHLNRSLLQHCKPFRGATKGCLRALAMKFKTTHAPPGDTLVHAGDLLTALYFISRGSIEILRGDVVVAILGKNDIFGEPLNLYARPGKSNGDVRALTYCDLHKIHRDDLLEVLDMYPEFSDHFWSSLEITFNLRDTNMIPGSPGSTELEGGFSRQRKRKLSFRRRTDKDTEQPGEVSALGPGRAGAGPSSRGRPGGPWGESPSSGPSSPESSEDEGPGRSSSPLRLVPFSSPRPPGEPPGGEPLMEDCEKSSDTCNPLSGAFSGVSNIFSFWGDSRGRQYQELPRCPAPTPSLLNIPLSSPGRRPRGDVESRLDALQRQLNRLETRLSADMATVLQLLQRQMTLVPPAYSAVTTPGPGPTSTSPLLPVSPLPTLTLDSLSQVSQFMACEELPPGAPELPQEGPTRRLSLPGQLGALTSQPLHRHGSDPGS
Chain of rat Peripheral-type Benzodiazepine Receptor (PBR), Tspo (gene 24230) (P16257 whole entry, looked up): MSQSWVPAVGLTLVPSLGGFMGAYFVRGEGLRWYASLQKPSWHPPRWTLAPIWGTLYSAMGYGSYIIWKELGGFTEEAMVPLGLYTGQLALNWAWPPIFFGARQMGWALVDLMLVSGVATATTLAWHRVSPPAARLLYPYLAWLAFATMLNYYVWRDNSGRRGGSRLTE
Chain of rat Thyrotropin Releasing Hormone Receptor (TRH), Trhr (gene 25570) (Q01717 whole entry, looked up): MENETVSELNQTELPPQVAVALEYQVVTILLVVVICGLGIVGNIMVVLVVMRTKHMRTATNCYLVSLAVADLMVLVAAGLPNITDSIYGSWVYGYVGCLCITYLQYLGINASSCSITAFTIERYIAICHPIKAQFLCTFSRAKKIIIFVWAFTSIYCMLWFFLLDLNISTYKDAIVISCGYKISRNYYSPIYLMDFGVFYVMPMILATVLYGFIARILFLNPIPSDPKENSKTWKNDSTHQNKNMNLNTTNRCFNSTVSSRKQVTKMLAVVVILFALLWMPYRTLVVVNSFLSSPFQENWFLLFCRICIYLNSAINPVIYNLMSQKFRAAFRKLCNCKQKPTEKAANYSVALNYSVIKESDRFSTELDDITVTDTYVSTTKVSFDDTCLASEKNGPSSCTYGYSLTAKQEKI
Chain of rat Gamma-Aminobutyric Acid Type A Receptor, Non-Selective (GABAR-NonSelective), Gabra1 (gene 29705) (P62813 whole entry, looked up): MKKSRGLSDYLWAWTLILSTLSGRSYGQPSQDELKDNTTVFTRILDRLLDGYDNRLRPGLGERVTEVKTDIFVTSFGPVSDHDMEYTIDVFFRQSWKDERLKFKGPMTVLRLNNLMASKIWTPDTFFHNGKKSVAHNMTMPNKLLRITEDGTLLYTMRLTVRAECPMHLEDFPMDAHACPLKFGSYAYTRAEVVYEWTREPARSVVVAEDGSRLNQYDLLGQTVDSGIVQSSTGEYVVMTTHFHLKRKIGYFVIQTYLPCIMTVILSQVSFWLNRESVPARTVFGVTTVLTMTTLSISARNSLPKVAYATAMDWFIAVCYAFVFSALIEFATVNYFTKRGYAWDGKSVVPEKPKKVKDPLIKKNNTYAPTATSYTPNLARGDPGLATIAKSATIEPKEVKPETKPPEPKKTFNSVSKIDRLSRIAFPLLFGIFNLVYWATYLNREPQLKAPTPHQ
Chain of bovine Estrogen Receptor (ER), ESR1 (gene 407238) (P49884 whole entry, looked up): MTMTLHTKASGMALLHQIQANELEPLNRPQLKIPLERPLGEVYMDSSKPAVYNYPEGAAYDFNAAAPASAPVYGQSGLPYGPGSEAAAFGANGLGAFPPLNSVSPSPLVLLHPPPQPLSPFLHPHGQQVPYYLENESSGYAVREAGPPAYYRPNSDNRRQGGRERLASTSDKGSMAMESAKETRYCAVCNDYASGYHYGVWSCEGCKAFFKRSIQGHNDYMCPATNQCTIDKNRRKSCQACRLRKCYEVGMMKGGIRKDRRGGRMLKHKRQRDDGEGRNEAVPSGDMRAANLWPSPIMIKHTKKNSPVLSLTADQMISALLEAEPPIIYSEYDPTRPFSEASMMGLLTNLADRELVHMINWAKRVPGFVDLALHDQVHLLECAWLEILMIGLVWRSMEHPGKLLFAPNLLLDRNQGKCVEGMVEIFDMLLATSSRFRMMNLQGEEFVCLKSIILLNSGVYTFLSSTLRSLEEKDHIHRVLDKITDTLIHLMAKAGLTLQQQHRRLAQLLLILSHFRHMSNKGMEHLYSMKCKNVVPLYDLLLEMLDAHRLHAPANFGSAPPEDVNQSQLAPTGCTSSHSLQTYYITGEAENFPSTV
Chain of rat Glutamate, AMPA Site (AMPA), Gria1 (gene 50592) (P19490 whole entry, looked up): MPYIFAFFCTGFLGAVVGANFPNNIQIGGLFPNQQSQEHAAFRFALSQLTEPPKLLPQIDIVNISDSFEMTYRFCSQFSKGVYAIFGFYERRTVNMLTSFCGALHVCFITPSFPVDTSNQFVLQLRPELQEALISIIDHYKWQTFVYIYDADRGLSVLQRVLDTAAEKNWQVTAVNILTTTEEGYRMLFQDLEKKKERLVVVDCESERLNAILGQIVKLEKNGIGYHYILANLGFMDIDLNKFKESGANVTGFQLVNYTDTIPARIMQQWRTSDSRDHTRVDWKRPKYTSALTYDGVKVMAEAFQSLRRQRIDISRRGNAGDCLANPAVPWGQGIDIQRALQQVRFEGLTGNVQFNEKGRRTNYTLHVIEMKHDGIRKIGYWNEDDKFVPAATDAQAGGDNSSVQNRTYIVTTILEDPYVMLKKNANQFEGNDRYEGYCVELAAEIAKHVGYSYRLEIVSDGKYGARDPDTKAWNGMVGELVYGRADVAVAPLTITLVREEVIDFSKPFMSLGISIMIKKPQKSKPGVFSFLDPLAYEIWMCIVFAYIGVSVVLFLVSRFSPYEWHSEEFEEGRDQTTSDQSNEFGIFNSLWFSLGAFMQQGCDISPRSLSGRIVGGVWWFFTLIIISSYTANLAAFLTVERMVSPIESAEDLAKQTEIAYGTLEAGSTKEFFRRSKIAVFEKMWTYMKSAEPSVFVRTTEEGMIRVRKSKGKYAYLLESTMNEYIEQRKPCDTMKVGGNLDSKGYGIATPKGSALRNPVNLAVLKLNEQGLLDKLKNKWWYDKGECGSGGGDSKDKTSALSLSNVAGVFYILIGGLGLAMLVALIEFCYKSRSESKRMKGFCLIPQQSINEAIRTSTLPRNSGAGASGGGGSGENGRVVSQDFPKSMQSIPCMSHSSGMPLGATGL
Chain of Small conductance calcium-activated potassium channel protein 1 (Rattus norvegicus) (P70606 whole entry, looked up): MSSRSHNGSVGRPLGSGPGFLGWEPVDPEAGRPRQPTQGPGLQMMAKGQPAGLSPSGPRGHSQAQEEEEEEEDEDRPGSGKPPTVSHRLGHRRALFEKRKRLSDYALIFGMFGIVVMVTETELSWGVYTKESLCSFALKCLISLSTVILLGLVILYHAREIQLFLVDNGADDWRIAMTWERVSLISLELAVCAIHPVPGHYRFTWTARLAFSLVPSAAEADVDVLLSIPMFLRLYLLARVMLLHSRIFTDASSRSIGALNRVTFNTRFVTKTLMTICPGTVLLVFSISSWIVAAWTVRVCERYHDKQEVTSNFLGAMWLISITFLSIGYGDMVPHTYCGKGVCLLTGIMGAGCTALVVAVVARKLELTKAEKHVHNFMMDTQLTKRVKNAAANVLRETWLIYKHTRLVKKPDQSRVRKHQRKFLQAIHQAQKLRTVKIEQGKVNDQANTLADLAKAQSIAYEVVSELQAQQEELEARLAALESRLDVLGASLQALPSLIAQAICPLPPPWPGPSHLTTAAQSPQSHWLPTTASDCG
Chain of bovine Gamma-Aminobutyric Acid Type A Receptor Agonist (GABAR Agonist), GABRA1 (gene 780973) (P08219 whole entry, looked up): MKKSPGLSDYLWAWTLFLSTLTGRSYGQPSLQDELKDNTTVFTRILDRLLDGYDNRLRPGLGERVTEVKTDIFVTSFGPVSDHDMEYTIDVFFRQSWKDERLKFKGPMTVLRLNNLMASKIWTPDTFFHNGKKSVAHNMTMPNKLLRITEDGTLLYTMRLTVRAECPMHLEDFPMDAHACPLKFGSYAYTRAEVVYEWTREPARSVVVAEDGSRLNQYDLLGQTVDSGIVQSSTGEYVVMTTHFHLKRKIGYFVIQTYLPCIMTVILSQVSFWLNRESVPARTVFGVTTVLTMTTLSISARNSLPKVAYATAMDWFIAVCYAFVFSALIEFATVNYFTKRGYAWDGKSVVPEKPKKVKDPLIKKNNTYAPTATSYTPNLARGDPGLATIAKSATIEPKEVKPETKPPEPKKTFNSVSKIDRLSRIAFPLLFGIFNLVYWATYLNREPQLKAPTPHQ

Consider `CCCCOC(=O)c1ccc(O)cc1`, for which the outcome (in [1]; in test [2]; in the test with NCBI gene 100848466) was inactive. The AC50 in test [3] was 19.6 µM (active) and 25 µM (active); in test [4], 3 µM (active) and 25 µM (active).

For the compound `Cc1cc2c(cc1C(F)(F)F)N(C(=O)Nc1ccc(Oc3cccnc3C)nc1)CC2`, the AC50 in test [5] is 8.52 µM (active). Also, in test [6], the call was inactive.

On to `COc1cc(C(=O)NC2CCN(C)CC2)ccc1Nc1ncc2c(n1)N(C1CCCC1)CC(F)(F)C(=O)N2C`, for which the AC50 was 11.5 µM (active) in test [7]; 5.1 µM (active) in test [9]; 10.8 µM (active) in [10]; 15.9 µM (active) in test [11]; 4.77 µM (active) in [12]. Moreover, the call in [8], in test [3] and in test [6] was inactive.

For the compound `COc1cccc([C@H](O)C2CCN(CCc3ccc(F)cc3)CC2)c1OC`, the call in [13] was inactive. Also, the values for the AC50 in test [10] and in test [12] were 1.35 µM (active) and 13.1 µM (active), respectively.

For the compound `Cc1occc1C(=O)Nc1ccc(C(=O)N2CCC(F)(F)/C(=C\C(=O)N3CCC(N4CCCCC4)CC3)c3ccccc32)cc1`, the compound was classed as inactive in test [8] and in [12]. In addition, the AC50 in test [10] was 5.12 µM (active).

Turning to `O=C1CCC(C2CCCCC2)CC1`, the compound was classed as inactive in test [8].

For `COc1ccc2cc(S(=O)(=O)N[C@H](CC(=O)N[C@H](Cc3ccc(CN4[C@H](C)CCC[C@@H]4C)cc3)C(=O)N(C)C(C)C)c3ccc4c(c3)OCO4)ccc2c1`, the AC50 in test [5] was 11.2 µM (active); in test [9], 1.21 µM (active); in test [10], 3.52 µM (active); in [15], 0.128 µM (active); in test [12], 20.5 µM (active). For the same compound, the outcome in [14] and in [11] was inactive.

Turning to `Cc1cc(F)ccc1-c1cc(N2CC[C@@H](O)[C@H]2CO)ncc1N(C)C(=O)C(C)(C)c1cc(C(F)(F)F)cc(C(F)(F)F)c1`, the result in [8], in test [10] and in test [12] was inactive. The figures for the AC50 (in [9]; in the test with NCBI gene 100848466) were 7.95 µM (active) and 11.3 µM (active), respectively.

For the compound `O=C1O[C@H]([C@@H](O)CO)C(O)=C1O`, the call in [7] and in test [16] was inactive.

Regarding `CN(C[C@@H](CC[N+]12CCC(C3CCCCC3)(CC1)CC2)c1ccc(Cl)c(Cl)c1)C(=O)c1cc(C(F)(F)F)cc(C(F)(F)F)c1`, the result in [1] was inactive. Moreover, the half-maximal activity concentration (AC50) in [7] is 38.2 µM (active); in test [4], 2.4 µM (active); in test [10], 1.48 µM (active); in the test with NCBI gene 100848466 it was 41.5 µM (active).

`Oc1ccc2ccccc2c1`: the result in test [3] was inactive.

One may read the AC50 as the midpoint of the concentration-response curve, whichever way the signal moves.
